Experimental findings from PubChem BioAssay (NCATS) are described below.

One test relates to MKL-1. The experiment in a line: qHTS assay to identify novel small-molecules to repurpose for Merkel cell carcinoma treatment (AID 1296009). Note: nearly all actives have a fitted effect of over 60% in size. To be noted: MCC and control cell lines, CellTiter-Glo viability, 72 h; series mostly up to 46 µM. The gist of the method: (§1)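 Viability readout: ATP luminescence (CellTiter-Glo) after 72 hr drug exposure at 37 degree celsius. Dose-response format was 8 points for NPC and 11 points for MIPE; data normalized to in-plate controls.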
In general terms: qHTS replaces the single test concentration by a dilution series.

The test system of a further test is MKL-2. The test is described as above. To be noted: MCC and control cell lines, CellTiter-Glo viability, 72 h; series mostly up to 46 µM. An outline of the steps:
as §1

In the next test the test system is C33A. The experiment in a line: Primary qHTS to identify gynecologic anti-cancer compounds using libraries of approved drugs and bioactive compounds (AID 1345084). Note: nearly all actives have a fitted effect of over 55% in size. To be noted: Gynecologic cancer cell panel viability, ATPlite luminescence, 48 h; series mostly up to 57.5 µM. The gist of the method:
(§2)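 Cells, 1,000 per well, plated 16 h, then exposed 48 h at 37 C to compounds. Viability by ATPlite luminescence after 15 min at room temperature.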

Another test concerns CAOV3. The test is described as above. To be noted: Gynecologic cancer cell panel viability, ATPlite luminescence, 48 h; series mostly up to 57.5 µM. An outline of the steps:
as §2

The subject of another test is CASKI. Described as above. To be noted: Gynecologic cancer cell panel viability, ATPlite luminescence, 48 h; series mostly up to 57.5 µM. The gist of the method: as §2
Another test deals with Es-2. The description is as above. To be noted: Gynecologic cancer cell panel viability, ATPlite luminescence, 48 h; series mostly up to 57.5 µM. The gist of the method:
as §2
(In general: In ATP-based viability assays light output follows the ATP content of the culture.)

Another test concerns HeLa. Described as above. To be noted: Gynecologic cancer cell panel viability, ATPlite luminescence, 48 h; series mostly up to 57.5 µM. An outline of the steps:
as §2

A further test concerns Hek293T. Described as above. To be noted: Gynecologic cancer cell panel viability, ATPlite luminescence, 48 h, control line for the selectivity index; series mostly up to 57.5 µM. An outline of the steps: as §2
A further test has as its system JEG-3. The description is as above. To be noted: Gynecologic cancer cell panel viability, ATPlite luminescence, 48 h; series mostly up to 57.5 µM. An outline of the steps: as §2
The test system of another test is OV90. The test is described as above. To be noted: Gynecologic cancer cell panel viability, ATPlite luminescence, 48 h; series mostly up to 57.5 µM. The gist of the method:
as §2

The test system of a further test is SKOV3. The test is described as above. To be noted: Gynecologic cancer cell panel viability, ATPlite luminescence, 48 h; series mostly up to 57.5 µM. The gist of the method: as §2
The next test relates to Tov-21-G. Described as above. To be noted: Gynecologic cancer cell panel viability, ATPlite luminescence, 48 h; series mostly up to 57.5 µM. An outline of the steps:
as §2

For another test, the system named is Tov112D. The description is as above. To be noted: Gynecologic cancer cell panel viability, ATPlite luminescence, 48 h; series mostly up to 57.5 µM. An outline of the steps: as §2
In a further test the test system is WaGa. Briefly: qHTS assay to identify novel small-molecules to repurpose for Merkel cell carcinoma treatment (AID 1296009). Note: nearly all actives have a fitted effect of over 60% in size. To be noted: MCC and control cell lines, CellTiter-Glo viability, 72 h; series mostly up to 46 µM. An outline of the steps: as §1
The test system of a further test is PA-1. Briefly: Primary qHTS to identify gynecologic anti-cancer compounds using libraries of approved drugs and bioactive compounds (AID 1345084). Note: nearly all actives have a fitted effect of over 55% in size. To be noted: Gynecologic cancer cell panel viability, ATPlite luminescence, 48 h; series mostly up to 57.5 µM. The gist of the method:
as §2

The next test deals with UISO. Briefly: qHTS assay to identify novel small-molecules to repurpose for Merkel cell carcinoma treatment (AID 1296009). Note: nearly all actives have a fitted effect of over 60% in size. To be noted: MCC and control cell lines, CellTiter-Glo viability, 72 h; series mostly up to 46 µM. An outline of the steps: as §1
A short description of test [1]: Drug repurposing screens with cells derived from glioblastoma tumor samples (AID 1345199). Note: nearly all actives have a fitted effect of over 40% in size. To be noted: GBM patient neurospheres viability, ATP luminescence, 48 h. The gist of the method:
(§3)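 Primary testing used CD133+ neurospheres from four GBM patients, seven concentrations, 48 h exposure and ATP-based viability; confirmation added three slower-growing patient lines.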

The test system of another test is astro. The description is as above. To be noted: viability, ATP luminescence, 48 h; series mostly up to 45.9 µM. The gist of the method:
as §3

For another test, the system named is NIH3T3. Briefly: qHTS assay to identify novel small-molecules to repurpose for Merkel cell carcinoma treatment (AID 1296009). Note: nearly all actives have a fitted effect of over 60% in size. To be noted: MCC and control cell lines, CellTiter-Glo viability, 72 h; series mostly up to 44.8 µM. An outline of the steps: as §1
The mark [2] stands for this setting: at 45.9 µM (top of the series), tumour line B.
Where [3] appears, read: at 45.9 µM (top of the series), tumour line D.
Where [4] appears, read: at 46.1 µM (top of the series), tumour line C.
The mark [5] stands for this setting: at 20 µM (top of the series), tumour line C.
[6] abbreviates: at 21.2 µM (top of the series), tumour line B.

Inconclusive results are not listed. Values without a mark were called inactive. The source made the active and inactive calls. Calls come from the whole dose curve; as a rule, active = well fitted curve in the direction sought with a large enough effect; inconclusive = small, poorly fitted or top-dose-only effect, or another doubt; inactive = no such curve, though single readings can be large; an effect the other way counts as inactive or inconclusive.
% is set by controls: 0 for no effect and ±100 for the full control effect; potency is the fitted concentration of half-maximal effect.

Consider `Cc1cnc(CNC(=O)c2c(=O)c3ccc(N4CCCN(C)CC4)nc3n3c2sc2ccccc23)cn1`, for which the Potency entry in the test with MKL-1 and in the test on MKL-2 was “inactive” in each case. Moreover, the activity change, negative = cytotoxicity is -22% [at 11.6 µM] with C33A; -1.16% [at 11.6 µM] in the test on CAOV3; -0.786% [at 11.6 µM] with CASKI; -19% [at 11.6 µM] with Es-2; -13.6% [at 11.6 µM] in the test on HeLa; -21% [at 11.6 µM] in the test on Hek293T. Also, the activity change, negative = cytotoxicity in the test on JEG-3 is -3.1% [at 11.6 µM]; with OV90, 10.5% [at 11.6 µM]; in the test with SKOV3, -5.43% [at 11.6 µM]; in the test with Tov-21-G it was -27.4% [at 11.6 µM]; in the test on Tov112D, -20.9% [at 11.6 µM].
Consider `O=c1[nH]c(=O)n([C@H]2C[C@@H](O)[C@@H](CO)O2)cc1I`, for which the Potency result in the test with MKL-1, with MKL-2 and in the test with WaGa was “inactive” throughout.
Regarding `CC(C)C[C@@H](C(=O)N[C@H](C(=O)OC1CCCC1)c1ccccc1)[C@H](O)C(=O)NO`, in the test with MKL-1, the Potency entry was “inactive”. The Potency in the test on MKL-2 was 23.5 µM (active); with WaGa, 7.43 µM (active).
As for `O=C(O)c1ccc(O)c2ncc(N3CCOCC3)cc12`, the Potency with MKL-1 is 16.6 µM (active); with MKL-2 it was 14.8 µM (active); in the test with WaGa, 23.5 µM (active).
On to `COc1ccc(-c2cc3nccn3c(Nc3ncccc3C(N)=O)n2)cc1OC`, for which the Potency result with MKL-1, in the test with MKL-2, in the test with WaGa, with C33A, with CASKI and in the test with Es-2 was “inactive” each time. Also, the Potency entry in the test with Hek293T, in the test on OV90 and in the test on Tov112D was “inactive” throughout. The Potency in the test on PA-1 is 3.55 µM (active).
In the case of `CN1CC(=O)N2C(Cc3c([nH]c4ccccc34)[C@H]2c2ccc3c(c2)OCO3)C1=O` (some centres undefined), the Potency result in the test with MKL-1, in the test on MKL-2, with UISO, with WaGa and in the test on astro was “inactive” throughout. In addition, the activity, negative = cell killing was -5.44% in test [1] (setting [2]), -11.4% in [1] (setting [3]) and -21.6% in test [1] (setting [4]). Further, the Potency in test [1] (tumour line A) was 11.2 µM (active).
For the compound `O=S(=O)(NCCNCC=Cc1ccc(Br)cc1)c1cccc2cnccc12`, the figures for the Potency in the test on MKL-1, in the test on MKL-2 and with WaGa were 20.9 µM (active), 5.26 µM (active) and 14.8 µM (active), respectively.
Take `COc1ccc(-c2ccc3ncc4c(c3c2)n(-c2ccc(N3CCNCC3)c(C(F)(F)F)c2)c(=O)n4C)cn1`: the Potency with MKL-1 was 0.0296 µM (active); with MKL-2, 0.0418 µM (active); with UISO it was 0.0235 µM (active); in the test with C33A, 11.2 µM (active); in the test on CASKI it was 0.794 µM (active); with HeLa, 1.12 µM (active). Also, the Potency in the test on OV90 was 31.6 µM (active); in the test with PA-1 it was 0.316 µM (active); in the test on Tov-21-G, 35.5 µM (active); with Tov112D, 15.8 µM (active).
For `C#CCN(C)CC1=Cc2ccccc2Oc2ccccc21`, the Potency result in the test on MKL-1, in the test on MKL-2 and in the test on WaGa was “inactive” in each case.
With `CC(C)C[C@H](NC(=O)c1cc2ccccc2s1)C(=O)N1CCN(C(=O)[C@H](CO)NS(=O)(=O)c2ccc(Cl)cc2Cl)CC1`, the Potency entry in the test on MKL-1, in the test with MKL-2 and in the test with WaGa was “inactive” throughout.
Consider `COC1CCC(C(=O)c2ccc3nc4c(cc3c2)CCCO4)CC1` (centres undefined), for which the Potency entry with MKL-1, in the test with MKL-2 and in the test on WaGa was “inactive” in each case.
For `Cc1cccc2c1CC[C@H](CN1CCC(c3c(Cl)cccc3Cl)CC1)C[C@@H]2O`, the Potency entry in the test with MKL-1, in the test on MKL-2, in the test with WaGa, with C33A, in the test with CASKI and in the test with Es-2 was “inactive” throughout. Besides, the Potency entry in the test with OV90, in the test on Tov-21-G and in the test on Tov112D was “inactive” throughout. Besides, in the test on PA-1, the Potency is 11.2 µM (active).
On to `NCC1CCC(C(=O)O)CC1` (centres undefined), for which the Potency result in the test on MKL-1, with MKL-2, in the test on UISO, with WaGa and in the test on astro was “inactive” in each case. In addition, the activity, negative = cell killing was 25.1% in test [1] (setting [5]); -5.15% in test [1] (setting [6]); -6.32% in test [1] (at 21.2 µM (top of the series), tumour line D); -17.9% in test [1] (at 21.3 µM (top of the series), tumour line A).
With `CN(C)CCN(Cc1ccc(Cl)cc1)c1ccccn1`, the Potency entry in the test with MKL-1, in the test on MKL-2, with UISO, in the test on C33A, in the test on CAOV3 and with CASKI was “inactive” each time. Further, the Potency result in the test on Es-2, with HeLa, with Hek293T, in the test on JEG-3, with OV90 and with PA-1 was “inactive” each time. Further, the Potency result in the test on SKOV3, in the test on Tov-21-G, with Tov112D and with astro was “inactive” in each case. Further, the activity, negative = cell killing is -14.6% in [1] (setting [5]) and -16.9% in [1] (setting [6]). For the same compound, the Potency in test [1] (tumour line A) was 10 µM (active).
In the case of `C[C@@H](O[C@H]1OCCN(Cc2n[nH]c(=O)[nH]2)[C@@H]1c1ccc(F)cc1)c1cc(C(F)(F)F)cc(C(F)(F)F)c1`, the Potency entry in the test on MKL-1, in the test with MKL-2 and in the test on WaGa was “inactive” throughout.
As for `CSc1cccc(Nc2ncc3cc(-c4c(Cl)cccc4Cl)c(=O)n(C)c3n2)c1`, the Potency entry in the test with MKL-1, with MKL-2 and with WaGa was “inactive” in each case.
Turning to `O=c1[nH]nc(OCCCc2ccc(Cl)cc2)c(NCc2cccnc2)c1Br`, the Potency is 23.5 µM (active) with MKL-1 and 14.8 µM (active) in the test with MKL-2. Besides, the Potency result in the test on Es-2 and with HeLa was “inactive” each time.
As to `C[C@@H](N)c1ccc(C(=O)Nc2ccnc3[nH]ccc23)cc1`, the Potency entry in the test with MKL-1, with MKL-2, in the test with JEG-3 and in the test on OV90 was “inactive” in each case. For the same compound, the Potency with HeLa was 17.8 µM (active); in the test on Tov-21-G it was 31.6 µM (active); in the test with Tov112D it was 25.1 µM (active).
For the compound `COc1cc2ncnc(Nc3cc(Br)c(O)c(Br)c3)c2cc1OC`, the Potency result in the test on MKL-1, in the test with NIH3T3, in the test on WaGa, with C33A, in the test with CASKI and with Es-2 was “inactive” each time. Also, the Potency entry in the test on HeLa, in the test with Hek293T, with JEG-3, with OV90, in the test with PA-1 and with Tov-21-G was “inactive” in each case. In addition, the Potency entry with Tov112D was “inactive”.
For `CCCCCCCCCCCCCCCC(=O)O[C@H]1[C@@H](O)[C@@H](O)[C@@H]([C@H](NC(=O)[C@@H]2C[C@@H](CCC)CN2C)[C@H](C)Cl)O[C@@H]1SC`, the Potency entry with MKL-1, in the test with NIH3T3, with UISO and in the test with WaGa was “inactive” throughout. Also, the activity, negative = cell killing in [1] (setting [2]) is -20%; in [1] (setting [3]) it was -15.1%; in test [1] (setting [4]), 10.8%. Besides, in test [1] (tumour line A), the Potency is 17.8 µM (active).
